Where a name gives a salt, the structure may show the parent alone.
Tests used:
[1] = tested on: HCC1937; assay: relative cell viability, compound + erastin, vs DMSO (fraction of DMSO control); higher = less growth inhibition; settings: 72 h
[2] = tested on: MDA-MB-231; assay: as above; settings: 72 h
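Further: viability read by CCK-8 kit in 96-well plates, part of a combination screen pairing lipid-metabolism-targeting compounds with erastin.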

Structure (SMILES)	relative cell viability [1]	relative cell viability [2]
c1ccc([C@H]2CN3CCSC3=N2)cc1 [Levamisole hydrochloride] + CCOc1ccccc1-n1c(C(C)N2CCN(C(=O)COc3ccc(Cl)cc3)CC2)nc2ccccc2c1=O [erastin]	0.768	0.779
COC(=O)CN(c1ccc(CN(c2ccc(OCc3ccc(C)cc3)c(C(=O)OC)c2)S(=O)(=O)Cc2ccccc2)cc1)S(C)(=O)=O + CCOc1ccccc1-n1c(C(C)N2CCN(C(=O)COc3ccc(Cl)cc3)CC2)nc2ccccc2c1=O [erastin]	0.624	0.643
O=C(Oc1ccc([N+](=O)[O-])cc1)N1CCN(Cc2cccc(Oc3ccccc3)c2)CC1 + CCOc1ccccc1-n1c(C(C)N2CCN(C(=O)COc3ccc(Cl)cc3)CC2)nc2ccccc2c1=O [erastin]	0.199	0.312
C[C@H](CCOc1cccc(CC(=O)O)c1)N(Cc1cccc(C(F)(F)F)c1Cl)CC(c1ccccc1)c1ccccc1 [RGX-104 free Acid] + CCOc1ccccc1-n1c(C(C)N2CCN(C(=O)COc3ccc(Cl)cc3)CC2)nc2ccccc2c1=O [erastin]	0.564	0.488
CC(=O)N1CCN(c2ccc(OCC3COC(Cn4ccnc4)(c4ccc(Cl)cc4Cl)O3)cc2)CC1 (stereo unspecified) [Ketoconazole] + CCOc1ccccc1-n1c(C(C)N2CCN(C(=O)COc3ccc(Cl)cc3)CC2)nc2ccccc2c1=O [erastin]	0.884	0.602
CCOc1cc(CC(=O)N[C@@H](CC(C)C)c2ccccc2N2CCCCC2)ccc1C(=O)O [Repaglinide] + CCOc1ccccc1-n1c(C(C)N2CCN(C(=O)COc3ccc(Cl)cc3)CC2)nc2ccccc2c1=O [erastin]	0.711	0.566
CC1(N)CCN(c2cnc(-c3cccc(Cl)c3Cl)c(N)n2)CC1 [SHP099 hydrochloride] + CCOc1ccccc1-n1c(C(C)N2CCN(C(=O)COc3ccc(Cl)cc3)CC2)nc2ccccc2c1=O [erastin]	0.729	0.647
O=C(Nc1ccc(C(O)(C(F)(F)F)C(F)(F)F)cc1)c1ccccc1Cl + CCOc1ccccc1-n1c(C(C)N2CCN(C(=O)COc3ccc(Cl)cc3)CC2)nc2ccccc2c1=O [erastin]	0.769	0.844
COCCNC(=O)Nc1ccc2nc(-c3cccs3)c(-c3cccs3)nc2c1 [Ac-CoA Synthase Inhibitor1] + CCOc1ccccc1-n1c(C(C)N2CCN(C(=O)COc3ccc(Cl)cc3)CC2)nc2ccccc2c1=O [erastin]	0.597	0.669
COc1ccc2c(=O)c(-c3ccccc3)coc2c1 [7-Methoxyisoflavone] + CCOc1ccccc1-n1c(C(C)N2CCN(C(=O)COc3ccc(Cl)cc3)CC2)nc2ccccc2c1=O [erastin]	0.443	0.68
O=C(O)c1c[nH]c2cc(Cl)c(-c3ccc(C4(O)CCC4)cc3)cc12 + CCOc1ccccc1-n1c(C(C)N2CCN(C(=O)COc3ccc(Cl)cc3)CC2)nc2ccccc2c1=O [erastin]	0.599	0.677
CC(C)=CCC[C@](C)(O)[C@H]1CC[C@]2(C)[C@@H]1[C@H](O)C[C@@H]1[C@@]3(C)CC[C@H](O)C(C)(C)[C@@H]3[C@@H](O)C[C@]12C [(20S)-Protopanaxatriol] + CCOc1ccccc1-n1c(C(C)N2CCN(C(=O)COc3ccc(Cl)cc3)CC2)nc2ccccc2c1=O [erastin]	0.772	0.397
Cc1cc(=O)oc2c(O)c(O)ccc12 [7,8-Dihydroxy-4-methylcoumarin] + CCOc1ccccc1-n1c(C(C)N2CCN(C(=O)COc3ccc(Cl)cc3)CC2)nc2ccccc2c1=O [erastin]	0.489	0.881
CC(C)c1cc(C(C)C)c(CC(=O)NS(=O)(=O)Oc2c(C(C)C)cccc2C(C)C)c(C(C)C)c1 [Avasimibe] + CCOc1ccccc1-n1c(C(C)N2CCN(C(=O)COc3ccc(Cl)cc3)CC2)nc2ccccc2c1=O [erastin]	0.508	0.791
CCCCCCCCCCCCCCOc1ccc(C(=O)O)o1 + CCOc1ccccc1-n1c(C(C)N2CCN(C(=O)COc3ccc(Cl)cc3)CC2)nc2ccccc2c1=O [erastin]	0.56	0.696
CC1=C(/C=C/C(C)=C/C=C/C(C)=C/C=C/C=C(C)/C=C/C=C(C)/C=C/C2=C(C)C(=O)[C@@H](O)CC2(C)C)C(C)(C)C[C@H](O)C1=O [Astaxanthin] + CCOc1ccccc1-n1c(C(C)N2CCN(C(=O)COc3ccc(Cl)cc3)CC2)nc2ccccc2c1=O [erastin]	0.674	1.56
CCOC(=O)N1c2ccc(C(F)(F)F)cc2[C@@H](N(Cc2cc(C(F)(F)F)cc(C(F)(F)F)c2)C(=O)OC)C[C@H]1CC [Torcetrapib] + CCOc1ccccc1-n1c(C(C)N2CCN(C(=O)COc3ccc(Cl)cc3)CC2)nc2ccccc2c1=O [erastin]	0.66	0.823
Nn1nnc2ccccc21 [1-Aminobenzotriazole] + CCOc1ccccc1-n1c(C(C)N2CCN(C(=O)COc3ccc(Cl)cc3)CC2)nc2ccccc2c1=O [erastin]	0.76	0.73
